Measurements from ChEMBL document CHEMBL3433997, “St. Jude Leishmania screening dataset” (2016).

Experiments:
Type in all cases: functional
[1] = target: Solute carrier family 2, facilitated glucose transporter member 1 (Homo sapiens) (UniProt P11166); assay: ST_JUDE_LEISH: Cytotoxicity at 2uM final concentration against transgenic Leishmania Mexicana promastigotes LmGLUT1 that are glucose transport deficient and complemented with the human glucose transporter GLUT1. Activity is measured by DNA content using SYBR green in vitro
Solute carrier family 2, facilitated glucose transporter member 1 (Homo sapiens), sequence (P11166 whole entry): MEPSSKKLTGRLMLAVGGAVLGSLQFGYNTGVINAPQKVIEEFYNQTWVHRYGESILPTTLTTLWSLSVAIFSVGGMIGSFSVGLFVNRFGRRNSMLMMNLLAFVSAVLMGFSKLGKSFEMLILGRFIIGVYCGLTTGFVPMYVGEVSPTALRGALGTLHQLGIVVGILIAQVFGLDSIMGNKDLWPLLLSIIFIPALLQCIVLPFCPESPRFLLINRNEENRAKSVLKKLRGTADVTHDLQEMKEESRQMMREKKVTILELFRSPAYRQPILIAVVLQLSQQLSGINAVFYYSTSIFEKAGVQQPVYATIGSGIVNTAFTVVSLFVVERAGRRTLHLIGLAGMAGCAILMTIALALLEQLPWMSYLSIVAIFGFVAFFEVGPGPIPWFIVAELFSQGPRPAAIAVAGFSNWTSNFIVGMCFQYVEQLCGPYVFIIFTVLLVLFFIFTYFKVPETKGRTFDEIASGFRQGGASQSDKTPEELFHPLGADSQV

[2] = target: Hexose transporter 1 (Plasmodium falciparum) (UniProt O97467); assay: ST_JUDE_LEISH: Cytotoxicity at 2uM final concentration against transgenic Leishmania Mexicana promastigotes LmPfHT that are glucose transport deficient and complemented with the Plasmodium falciparum hexose transporter. Activity is measured by DNA content using SYBR green in vitro
[3] = target: Glucose transporter (Leishmania mexicana) (UniProt O61059); assay: ST_JUDE_LEISH: Cytotoxicity at 2uM final concentration against transgenic Leishmania Mexicana promastigotes LmGT2 that are glucose transport deficient and complemented with the L. Mexicana glucose transporter 2. Activity is measured by DNA content using SYBR green in vitro

Row | SMILES | inhibition [1] | inhibition [2] | inhibition [3]
1 | COc1ccc(C)c(Nc2ccnc(Nc3ccc(-c4cnc[nH]4)cc3)n2)c1 | 2.85% | 2.37% | 3.29%
2 | COc1ccc2nccc([C@@H](O)CN3CCC(NC(=O)c4ccc(Cl)c(Cl)c4)CC3)c2c1 | 25.5% | 41.7% | 18.8%
3 | CC(C)N(CCOc1ccc2c(c1)N(C(=O)Nc1cc(Br)cc(C(F)(F)F)c1)CC2)C(C)C | 3.92% | 2.23% | 1.38%
4 | CN(C)CCOc1cc(NC(=O)Nc2ccc(-c3ccncc3)c(Cl)c2)ccc1I | 2.24% | 1.09% | 1.54%
5 | COc1ccc(C2(CNCC(O)c3cccc([N+](=O)[O-])c3)CCCCC2)cc1OC (configuration not stated) | 1.34% | 2.95% | 0.33%
6 | CCN(CCCN1CCCCC1)c1cc(C)nc(Nc2ccc(C)cc2C)n1 | 1.88% | 1.53% | 2.76%
7 | CCn1ccc2c(N3CCCC3=O)cc(C(=O)N[C@@H](Cc3ccccc3)[C@H](O)CNC3CCCCC3)cc21 | 4.2% | 7.08% | 0.18%
8 | c1ccc(CCNc2ncnc3c2[nH]c2ccccc23)cc1 | 3.67% | 11.6% | 3.69%
9 | OC(CNc1ccnc(Nc2cccc(Cl)c2)n1)c1cccc(F)c1 (configuration not stated) | 3.71% | 4.41% | -3.09%
10 | CC(=O)Nc1ccc2[nH]cc(C3CCN(CC4CCN(C(=O)/C=C/c5ccc(Cl)c(Cl)c5)CC4)CC3)c2n1 | 3.09% | 0.87% | -1.1%
11 | Cc1ccc(NC(=O)c2ccc(C(=O)NC3CCN(CC4CCCCC4)CC3)cc2)cc1 | 2.26% | 3.07% | 1.65%
12 | N#Cc1ccc(N/C(=N\c2cccc(Cl)c2Cl)NCc2ccc(Cl)cc2Cl)c(O)c1 | 9.71% | 9.71% | 9.16%
13 | Cc1cc(NCCc2ccc(O)cc2)nc(NCC(c2ccccc2)c2ccccc2)n1 | 12.9% | 8.92% | 5.19%
14 | CCCCCCN(CCCCCC)CCCCNc1c2ccc(Cl)cc2nc2ccc(OC)cc12 | -3.87% | 0.39% | 0.56%
15 | O=C(CCNc1ccnc(NCCc2ccc(F)cc2)n1)Nc1ccccc1 | 3.86% | 4.56% | 3.24%
16 | CC(C)NCc1ccc(-c2cccc(NC(=O)c3cccc(C#N)c3)c2)cc1 | 2.87% | 2.38% | -2.27%
17 | O=C(NCCCCN1CCC(c2ccc3ccccc3c2O)CC1)c1ccc(-c2ccc(Cl)cc2)cc1 | 5.43% | 3.32% | 3.45%
18 | CCOc1ccc(Nc2cc(C)nc(Nc3ccc(OCC)cc3)n2)cc1 | 0.78% | 2.01% | 1.02%
19 | O=S(=O)(ON=C1CCc2ccccc21)c1ccc(Cl)cc1 | 1.95% | -0.07% | 3.35%
20 | O=C(Nc1cccc(-c2cccc(-c3nc4cc(C(F)(F)F)ccc4[nH]3)c2)c1)c1c[nH]cn1 | 1.86% | 3.96% | -1.42%
21 | Cc1cccc2nc(-c3ccc(-c4ccc(CNCc5ccc(CN)cc5)cc4)s3)[nH]c12 | 5.43% | 8.51% | 0.48%
22 | COc1ccc2nc3cc(Cl)ccc3c(NCCc3ccccc3)c2c1 | 1.15% | 1.24% | -0.37%
23 | Oc1ccc(CCNc2nc(NCCCOc3cc(CN4CCCCC4)ccc3F)nc(N3CCNCC3)n2)cc1 | 1.98% | 4.72% | 5.14%

Row | SMILES | inhibition [1] | inhibition [2] | inhibition [3]
24 | Nc1cccc(CNCc2cccc(-c3ccc(-c4nc5cc(C(F)(F)F)ccc5[nH]4)cc3)c2)c1 | 4.8% | 6.83% | 3.77%
25 | COc1cc2c(cc1NS(=O)(=O)c1ccc(OCc3ccc(Br)cc3)cc1)CCN(C1CCC1)CC2 | 0.64% | -0.8% | -0.51%
26 | Cc1cccc(N2CCN(C3CCC(NC(=O)c4cc5ccccc5[nH]4)CC3)CC2)c1C (configuration not stated) | 2.31% | 1.82% | 1.43%
27 | CCc1ccc(CN(CCCOc2cccc(CC(=O)NCc3c[nH]cn3)c2)Cc2ccc(-n3ccnc3)cc2)cc1 | 2.55% | 2.84% | 3.08%
28 | CCOc1ccccc1CCNC(C)Cc1ccc(C(=O)Nc2ccc(CC(C)NCCc3cccc(Cl)c3)cc2)cc1 (configuration not stated) | 28% | 34.1% | 3.04%
29 | CC(C)CCn1c(Sc2ccc(C#N)c([N+](=O)[O-])c2)nnc1-c1ccc(Cl)cc1 | 10.1% | 9.73% | 4.99%
30 | COCCN1CCC(C(=O)NCC(C)(C)c2nc(-c3ccc(Br)c(O)c3)c(-c3ccncc3)[nH]2)CC1 | 7.2% | 8.02% | 7.22%
31 | O=S(=O)(Nc1ccc(CCN2CCC(N3CCCCC3)CC2)cc1)c1ccc2ccccc2c1 | 4.91% | 11.2% | 4.79%
32 | COc1ccc(NC(=O)/C=C/c2cc(Br)ccc2F)cc1OCCN(C(C)C)C(C)C | 0.52% | 0.38% | 0.14%
33 | Cc1ccc(-c2noc(COc3ccccc3C(=O)NC3CCCC3)n2)cc1 | 3.88% | 6.24% | 6.15%
34 | Oc1ccc(CCNCCCCCCNCCCc2ccc(Cl)cc2)cc1O | 2.83% | 4.13% | 4.05%
35 | CC1(C)N=C(NC(=O)Nc2ccc([N+](=O)[O-])cc2)N=C(N)N1OCc1cccc2ccccc12 | 2.41% | 4.36% | 5.77%
36 | COc1ccc2ncc(F)c(CCN3C[C@H](CNCc4cc(F)c5c(c4)NC(=O)CO5)[C@H](O)C3)c2n1 | 3.52% | 4.83% | 0.92%
37 | CC1CCCCC1N(C)C1CCN(CCCNC(=O)C=Cc2cccc(C(F)(F)F)c2)CC1 (configuration not stated) | 4.22% | 2.29% | 1.79%
38 | NC1CCN(Cc2ccc(-c3ccc(-c4nc5ccccc5[nH]4)s3)cc2)C1 (configuration not stated) | 3.97% | 1.77% | 3.21%
39 | CCCCOC(=O)c1ccc(NC(=O)Nc2ccc(Cn3ncc(N4CCCNCC4)c(Cl)c3=O)cc2)cc1 | 9.01% | 10.1% | 7.4%
40 | Cc1ccc(-c2cccc3c(NC(=O)Nc4ccc5nccc(N6CCN(C)CC6)c5c4)cccc23)cn1 | 0.51% | 0.17% | 7.64%
41 | Cn1c(NC(=O)C2CCCN(C(=O)c3ccc(O)c(-c4ccc(Cl)c(Cl)c4)c3)C2)nc2ccccc21 (configuration not stated) | 0.08% | -0.09% | -7.08%
42 | CN(C)CCNCc1cccc(-c2cccc(-c3nc4ccccc4[nH]3)c2)c1 | 2.56% | 2.66% | 1.85%
43 | C[C@H](Cc1ccc(OCCCCCCOc2ccc(C[C@@H](C)N[C@H](C)c3ccccc3)cc2)cc1)NC[C@H](O)c1cccc(Cl)c1 | 106% | 94% | 82.4%
44 | CC(C)(C)Oc1ccc(C[C@@H]2NC3(C(=O)N(Cc4ccc(Cl)c(Cl)c4)c4ccccc43)C3C(=O)N(c4ccc(Br)cc4)C(=O)C32)cc1 (some centres not stated) | 4.6% | 4.73% | 2.5%
45 | CC(C)CCCC(C)(C)NC[C@@H](O)[C@H](Cc1ccccc1)NC(=O)c1cc(NC(C)C)cc(N2CCCCS2(=O)=O)c1 | -0.83% | -1.58% | -3.27%
46 | COc1cc(Cc2cnc(N)nc2N)cc(OCCCCCC(N)=O)c1OC | -0.36% | -2.79% | 1.17%

Row | SMILES | inhibition [1] | inhibition [2] | inhibition [3]
47 | Cc1ccc(Nc2ccnc(Nc3ccc(C)c(F)c3)n2)cc1O | 9.14% | 12.6% | 3.98%
48 | Cc1cc(N(C)C)nc(Nc2ccc(NC(=O)C3CCCCC3)cc2)n1 | 5.14% | 5.64% | 3.75%
49 | CC(C)(C)c1cc2cc(Nc3ccnc4cc(-c5nccs5)ccc34)ccc2[nH]1 | 6.8% | 7.87% | 5.41%
50 | CC(C)=CCN1CCC(C(=O)Nc2ccc(-c3nc4ccccc4[nH]3)cc2)CC1 | 5.64% | 5.1% | 6.97%
51 | O=C(NCc1cccc(F)c1)c1ccc(O)c(-c2cc(Cl)cc(Cl)c2)c1 | 4.04% | 3.75% | 4.34%
52 | O=C(/C=C/c1ccc(Cl)c(Cl)c1)NCCCCCN1CCCC(CNS(=O)(=O)c2ccc(F)cc2)C1 (configuration not stated) | -1.15% | -0.91% | 1.39%
53 | O=C(NC1CCC(N2CCC(c3nc4ccccc4s3)CC2)CC1)c1cc2ccccc2[nH]1 (configuration not stated) | -0.44% | -2.33% | -1.51%
54 | Nc1cccc(CNCc2cccc(-c3cccc(-c4nc5cc(C(F)(F)F)ccc5[nH]4)c3)c2)c1 | 1.23% | -0.22% | 1.43%
55 | N#Cc1ccc(N2CCN(Cc3cccc(-c4cccc(-c5nc6cc(C(F)(F)F)ccc6[nH]5)c4)c3)CC2)nc1 | 0.03% | 0.73% | -2.37%
56 | CC(C)CNCc1ccc(OCc2cccc(COc3ccc(CNCC(C)C)cc3I)c2)c(I)c1 | 2.2% | 1.42% | 2.23%
57 | CCCCCC(=O)N1CCOC(CCN2CCC(c3ccccc3)CC2)(c2ccc(Cl)c(Cl)c2)C1 (configuration not stated) | 2.57% | 3.27% | 0.92%
58 | CCN(CC)CCN(Cc1ccc(-c2ccc(C(F)(F)F)cc2)cc1)C(=O)Cn1c(CCc2ccc(F)c(F)c2)nc(=O)c2ccccc21 | 1.89% | 0.22% | 1.08%
59 | CCCNc1ccc(-c2cc(C(N)=O)c3[nH]cc(C4CCN(S(=O)(=O)CC)CC4)c3c2)cn1 | 3.86% | 6.54% | 3.64%
60 | OC1CCCN(Cc2ccc(-c3ccc(-c4nc5ccccc5[nH]4)cc3)cc2)C1 (configuration not stated) | 8.52% | 7.95% | 5.37%
61 | NC(=O)c1cc(-c2ccccc2)cc2c(C3CCC(NCc4ccccc4)C3)c[nH]c12 (configuration not stated) | 0.91% | 1.64% | 0.8%
62 | CCN1CCC(NCc2ccc(-c3ccc(Cl)s3)cc2)CC1 | -1.87% | -1.38% | -1.7%
63 | CCC(CC)NCc1c(O)ccc2c(CNC(CC)CC)c(O)ccc12 | -1.88% | -0.71% | -1.57%
64 | COc1ccc2nccc([C@@H](O)CN3CCC(NC(=O)C(=Cc4ccc(C#N)cc4)c4ccc(-c5ccccc5)cc4)CC3)c2c1 | 1.28% | 0.19% | -0.89%
65 | CCOc1cc(Br)c(C(C)NC(=O)c2ccccc2)cc1OCC (configuration not stated) | 1.08% | 0.92% | 1.97%
66 | O=C(/C=C/c1ccc(Cl)c(Cl)c1)NCCCCCN1CCC(NC(=O)Nc2cccc(Cl)c2)CC1 | 3.22% | 4.71% | 3.33%
67 | Oc1ccc(CCNCc2ccc(OCc3ccccc3)c(OCc3ccccc3)c2)cc1 | 75% | 76.6% | 68.5%
68 | CCNc1cc(C(=O)N[C@@H](Cc2ccccc2)[C@H](O)CNC2CCC(C)(C)C2)cc(N2CCCCS2(=O)=O)c1 (some centres not stated) | 2.05% | 2.29% | 2.37%
69 | O=C(/C=C/c1ccc(Cl)c(Cl)c1)N1CCN(C(=O)Nc2ccc(F)c(Cl)c2)CC1 | 9.87% | 8.92% | 11.1%
